In PubChem BioAssay (EPA / NIEHS):
Records with an inconclusive call do not appear. Activity calls are given as the source filed them. Rule for the calls: active = hit-call score of the fitted dose curve at least 0.9, where 1 is the maximum; inconclusive = response in the unintended direction; inactive = score below 0.9.

target: Bile acid receptor (Homo sapiens) (UniProt Q96RI1); assay: OT_FXR_FXRSRC1_0480: Odyssey Thera (OT) 8-hour HEK293T Protein-Complementation Assay for Farnesoid X receptor/SRC-1 Co-activator (AID 2283383)
Sequence (Q96RI1 whole entry, looked up, the tested form may be a part): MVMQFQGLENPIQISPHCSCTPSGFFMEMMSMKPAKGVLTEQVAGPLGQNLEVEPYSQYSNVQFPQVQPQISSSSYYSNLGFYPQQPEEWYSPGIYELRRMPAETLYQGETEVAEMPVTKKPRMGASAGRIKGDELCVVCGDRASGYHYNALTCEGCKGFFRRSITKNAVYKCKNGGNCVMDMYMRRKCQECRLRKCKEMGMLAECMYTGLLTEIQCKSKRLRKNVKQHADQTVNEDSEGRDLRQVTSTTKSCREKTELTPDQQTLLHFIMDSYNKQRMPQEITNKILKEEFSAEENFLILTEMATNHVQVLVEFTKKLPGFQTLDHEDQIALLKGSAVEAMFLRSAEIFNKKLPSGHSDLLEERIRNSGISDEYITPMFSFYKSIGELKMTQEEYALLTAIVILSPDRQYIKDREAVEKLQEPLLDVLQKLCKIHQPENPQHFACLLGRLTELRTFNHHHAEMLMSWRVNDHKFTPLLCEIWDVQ
Protocol: OT_FXR_FXRSRC1_0480 is a cell-based assay that uses HEK293T, a human kidney cell line, with measurements taken at 8 hours after chemical dosing in a 384-well plate.OT_FXR_FXRSRC1_0480 is one of one assay component(s) measured or calculated from the OT_FXR_FXRSRC1_0480 assay. It is designed to make measurements of protein fragment complementation, a form of binding reporter, as detected with fluorescence intensity signals by Protein-fragment Complementation technology.Data from the assay component OT_FXR_FXRSRC1_0480 was analyzed into 1 assay endpoint. This assay endpoint, OT_FXR_FXRSRC1_0480, was analyzed in the positive analysis fitting direction relative to DMSO as the negative control and baseline of activity. Using a type of binding reporter, measures of receptor for gain-of-signal activity can be used to understand the binding at the pathway-level as they relate to the gene NR1H4. Furthermore, this assay endpoint can be referred to as a primary readout, because the performed assay has only produced 1 assay endpoint. To generalize the intended target to other relatable targets, this assay endpoint is annotated to the nuclear receptor intended target family, where the subfamily is non-steroidal.
Protein-fragment complementation assay, or PCA, is a method for the identification and quantification of protein-protein interactions. In the PCA, the proteins of interest ("bait" and "prey") are each covalently linked to fragments of a third protein (e.g. DHFR, which acts as a "reporter"). Interaction between the bait and the prey proteins brings the fragments of the reporter protein in close proximity to allow them to form a functional reporter protein whose activity can be measured.

Structure (SMILES) | outcome | AC50
CCCCC(CC)COC(=O)c1c(Br)c(Br)c(Br)c(Br)c1C(=O)OCC(CC)CCCC (stereo unspecified) | inactive | 
c1nc[nH]n1 | inactive | 
O=S(=O)(c1ccc(O)cc1)c1ccc(O)cc1 | inactive | 
O=C(O)C1C(C(=O)O)C2(Cl)C(Cl)=C(Cl)C1(Cl)C2(Cl)Cl (stereo unspecified) | inactive | 
O=S1(=O)OCC2C(CO1)C1(Cl)C(Cl)=C(Cl)C2(Cl)C1(Cl)Cl (stereo unspecified) |  | 49.3 µM (active)
Cc1ccc(N)cc1N | inactive | 
CCOc1ccc(C(C)(C)COCc2cccc(Oc3ccccc3)c2)cc1 | inactive | 
O=P(OCC(Br)CBr)(OCC(Br)CBr)OCC(Br)CBr (stereo unspecified) |  | 11.4 µM (active)
CCC(C)(C)c1ccc(O)cc1 |  | 60.9 µM (active)
O=[N+]([O-])c1ccc(Cl)c(Cl)c1 | inactive | 
CCCCc1ccc(O)cc1 | inactive | 
ClC(Cl)(Cl)c1ccccc1 | inactive | 
CC(C)(C)N(NC(=O)c1ccc(Cl)cc1)C(=O)c1ccccc1 |  | 70.1 µM (active)
O=NN1CCCC1 | inactive | 
CCNc1nc(Cl)nc(NC(C)(C)C)n1 | inactive | 
CCCCc1ccccc1 | inactive | 
O=C(CBr)OCc1ccccc1 | inactive | 
CCCCN(CCCC)N=O | inactive | 
Cc1ccc([N+](=O)[O-])cc1C | inactive | 
O=P(Oc1ccccc1)(Oc1ccccc1)Oc1ccccc1 |  | 11.9 µM (active)
CCCCN(CC)C(=O)SCCC | inactive | 
ClC1=C(Cl)C2(Cl)C3C(Cl)C(Cl)CC3C1(Cl)C2(Cl)Cl (stereo unspecified) | inactive | 
CC(C)(C)OOC(C)(C)C | inactive | 
CO/N=C(/C(=O)OC)c1ccccc1COc1ccccc1C |  | 13.4 µM (active)
CCCCC(CC)COP(=O)(Oc1ccccc1)Oc1ccccc1 (stereo unspecified) |  | 2.85 µM (active)
CCOP(=S)(OCC)SCSCC |  | 32.6 µM (active)
